The record followed here is the supplement of paper PMC9492666.

The structures appear in SMILES notation.
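Also: viability read by CCK-8 kit in 96-well plates, part of a combination screen pairing lipid-metabolism-targeting compounds with erastin.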

The test system of the experiment is HCC1937. The experiment is described as follows: relative cell viability, compound + erastin, vs DMSO (fraction of DMSO control); higher = less growth inhibition. To be noted: 72 h.
In the case of `O=C(NN1CCCCC1)c1nn(-c2ccc(Cl)cc2Cl)c(-c2ccc(C#Cc3ccc(C(F)(F)F)cc3)s2)c1CNS(=O)(=O)N1CCCC1` + CCOc1ccccc1-n1c(C(C)N2CCN(C(=O)COc3ccc(Cl)cc3)CC2)nc2ccccc2c1=O [erastin], the relative cell viability amounted to 0.496.
The result for `CCCCCCCCCCCCCCOc1ccc(C(=O)O)o1` + CCOc1ccccc1-n1c(C(C)N2CCN(C(=O)COc3ccc(Cl)cc3)CC2)nc2ccccc2c1=O [erastin] reads 0.56; that for `O=C(O)c1cc2c(Cl)c(N3CCN(S(=O)(=O)c4c(Cl)cccc4Cl)CC3)ccc2o1` [Vonafexor] + CCOc1ccccc1-n1c(C(C)N2CCN(C(=O)COc3ccc(Cl)cc3)CC2)nc2ccccc2c1=O [erastin], 0.846; that for `O=C(c1ccc(NS(=O)(=O)c2cccc3cccnc23)cc1)N1CCN(CC2CC2)CC1` [Mitapivat] + CCOc1ccccc1-n1c(C(C)N2CCN(C(=O)COc3ccc(Cl)cc3)CC2)nc2ccccc2c1=O [erastin], 0.596.
The result for `C=C1C[C@]2(O)O[C@@]3(CC2=C(C)C)[C@@H](C)CC[C@@H]13` [Isocurcumenol] + CCOc1ccccc1-n1c(C(C)N2CCN(C(=O)COc3ccc(Cl)cc3)CC2)nc2ccccc2c1=O [erastin] reads 0.566; that for `COc1ccc(C(=O)/C=C/c2ccccc2)cc1` [4'-Methoxychalcone] + CCOc1ccccc1-n1c(C(C)N2CCN(C(=O)COc3ccc(Cl)cc3)CC2)nc2ccccc2c1=O [erastin], 0.54.
The value for `O=C(Oc1ccc([N+](=O)[O-])cc1)N1CCC(C(O)(c2ccc3c(c2)OCO3)c2ccc3c(c2)OCO3)CC1` + CCOc1ccccc1-n1c(C(C)N2CCN(C(=O)COc3ccc(Cl)cc3)CC2)nc2ccccc2c1=O [erastin] was 0.556.
